Test [1] has as its target Rap guanine nucleotide exchange factor 3 (Homo sapiens) (UniProt O95398). The test can be described thus: Confirmatory qHTS for antagonist of cAMP-regulated guanine nucleotide exchange factor 3 (EPAC1) (AID 1645880). Also: nearly all actives have a fitted effect of over 55% in size. Also: potency is read from the fitted curve at half-maximal effect. In outline:
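Nucleotide exchange uses 100 nM EPAC1, 250 nM RAP1B-BODIPY-GDP and 50 uM GDP, with compounds in a concentration-titration series. After 5 min at room temperature, fluorescence (480 nm ex/540 nm em) is read every 5 min for 30 min. Data are normalized to control ATA and DMSO.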

The target is the same in test [2]. Description: Confirmatory qHTS for agonist of cAMP-regulated guanine nucleotide exchange factor 3 (EPAC1) (AID 1645881). Also: nearly all actives have a fitted effect of over 75% in size. Also: potency is read from the fitted curve at half-maximal effect.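 As to activation: EPAC1 catalysed release of BODIPY-GDP from Rap1B seen as fluorescence loss; 100% = effect of cAMP agonist control.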 A general note: qHTS replaces the single test concentration by a dilution series.
Test [3] deals with Rap guanine nucleotide exchange factor 4 (Homo sapiens) (UniProt Q8WZA2). Description: Confirmatory qHTS for agonist of cAMP-regulated guanine nucleotide exchange factor 4 (EPAC2) (AID 1645884).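 Also: nucleotide exchange releases bodipy-GDP from Rap1 and this lowers its fluorescence; nearly all actives have a fitted effect of over 65% in size.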 Also: potency is read from the fitted curve at half-maximal effect. As to activation: % is scaled to controls: 0 for no effect and ±100 for the full control effect.
The target is the same in test [4]. The test can be described thus: Confirmatory qHTS for antagonist of cAMP-regulated guanine nucleotide exchange factor 4 (EPAC2) (AID 1645885). Also: nearly all actives have a fitted effect of over 25% in size. Also: potency is read from the fitted curve at half-maximal effect. As to activity change, negative = inhibition: % is scaled to controls: 0 for no effect and ±100 for the full control effect.
For test [5], the target named is Rap guanine nucleotide exchange factor 3 (Homo sapiens) (UniProt O95398). Description: Counterscreen qHTS for antagonist of cAMP-regulated guanine nucleotide exchange factor 3 (EPAC1) (AID 1645888).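 Also: fluorescence loss as bound BODIPY-GDP is released from Rap1B; % of control where 0% means no effect.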 The essentials: (§1)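 Rap1B-BODIPY-GDP 250 nM + GDP 50 uM; cpds 7-pt, final 9.74 nM–152 uM (activator mode) or from 7.32 nM upwards (inhibitor mode); RT; FI 480/540 nm at 5 and 30 min, then ± cAMP, reread.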
(In general: The purpose of a counterscreen is to sort out artefacts and off-target activity.)

Test [6] has the same target. Description: Counterscreen qHTS for agonist of cAMP-regulated guanine nucleotide exchange factor 3 (EPAC1) (AID 1645889). Also: nearly all actives have a fitted effect of over 40% in size. Also: potency is read from the fitted curve at half-maximal effect. As to activation: % of control where 0% means no effect. In outline: as §1

Structures are written as SMILES. Results filed as inconclusive are left out. A number with no mark means an inactive call. Activity calls are given as the source filed them. Calls follow the shape of the dose curve; as a rule, active = well fitted curve in the direction sought with a large enough effect; inconclusive = small, poorly fitted or top-dose-only effect, or another doubt; inactive = no such curve, though single readings can be large; an effect the other way counts as inactive or inconclusive.

We go through 35 compounds from PubChem BioAssay (NCATS).

Chain of Rap guanine nucleotide exchange factor 3 (Homo sapiens) (O95398 whole entry, looked up): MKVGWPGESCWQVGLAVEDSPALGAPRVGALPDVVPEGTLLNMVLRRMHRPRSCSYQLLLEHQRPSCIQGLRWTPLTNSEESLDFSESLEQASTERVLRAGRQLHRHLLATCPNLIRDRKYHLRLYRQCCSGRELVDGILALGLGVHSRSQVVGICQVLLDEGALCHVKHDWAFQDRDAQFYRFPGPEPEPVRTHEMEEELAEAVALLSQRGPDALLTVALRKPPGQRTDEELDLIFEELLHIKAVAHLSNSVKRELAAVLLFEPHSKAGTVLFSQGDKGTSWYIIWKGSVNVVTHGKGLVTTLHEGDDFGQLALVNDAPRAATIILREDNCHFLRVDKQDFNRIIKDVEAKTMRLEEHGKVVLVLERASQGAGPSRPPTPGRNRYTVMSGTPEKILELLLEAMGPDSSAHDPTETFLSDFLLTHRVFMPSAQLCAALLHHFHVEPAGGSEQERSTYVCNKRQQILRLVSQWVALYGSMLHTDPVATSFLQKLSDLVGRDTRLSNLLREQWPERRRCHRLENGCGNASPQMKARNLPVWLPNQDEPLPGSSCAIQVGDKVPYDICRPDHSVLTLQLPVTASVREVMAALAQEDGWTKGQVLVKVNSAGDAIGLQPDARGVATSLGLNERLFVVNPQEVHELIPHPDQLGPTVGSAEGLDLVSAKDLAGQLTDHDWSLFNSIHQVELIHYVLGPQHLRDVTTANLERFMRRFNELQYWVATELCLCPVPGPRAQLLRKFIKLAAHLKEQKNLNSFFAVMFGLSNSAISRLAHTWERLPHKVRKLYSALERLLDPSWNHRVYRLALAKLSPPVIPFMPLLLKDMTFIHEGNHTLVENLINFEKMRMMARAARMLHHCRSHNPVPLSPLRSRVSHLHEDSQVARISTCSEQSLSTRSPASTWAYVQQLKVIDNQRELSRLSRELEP
Chain of Rap guanine nucleotide exchange factor 4 (Homo sapiens) (Q8WZA2 whole entry, looked up): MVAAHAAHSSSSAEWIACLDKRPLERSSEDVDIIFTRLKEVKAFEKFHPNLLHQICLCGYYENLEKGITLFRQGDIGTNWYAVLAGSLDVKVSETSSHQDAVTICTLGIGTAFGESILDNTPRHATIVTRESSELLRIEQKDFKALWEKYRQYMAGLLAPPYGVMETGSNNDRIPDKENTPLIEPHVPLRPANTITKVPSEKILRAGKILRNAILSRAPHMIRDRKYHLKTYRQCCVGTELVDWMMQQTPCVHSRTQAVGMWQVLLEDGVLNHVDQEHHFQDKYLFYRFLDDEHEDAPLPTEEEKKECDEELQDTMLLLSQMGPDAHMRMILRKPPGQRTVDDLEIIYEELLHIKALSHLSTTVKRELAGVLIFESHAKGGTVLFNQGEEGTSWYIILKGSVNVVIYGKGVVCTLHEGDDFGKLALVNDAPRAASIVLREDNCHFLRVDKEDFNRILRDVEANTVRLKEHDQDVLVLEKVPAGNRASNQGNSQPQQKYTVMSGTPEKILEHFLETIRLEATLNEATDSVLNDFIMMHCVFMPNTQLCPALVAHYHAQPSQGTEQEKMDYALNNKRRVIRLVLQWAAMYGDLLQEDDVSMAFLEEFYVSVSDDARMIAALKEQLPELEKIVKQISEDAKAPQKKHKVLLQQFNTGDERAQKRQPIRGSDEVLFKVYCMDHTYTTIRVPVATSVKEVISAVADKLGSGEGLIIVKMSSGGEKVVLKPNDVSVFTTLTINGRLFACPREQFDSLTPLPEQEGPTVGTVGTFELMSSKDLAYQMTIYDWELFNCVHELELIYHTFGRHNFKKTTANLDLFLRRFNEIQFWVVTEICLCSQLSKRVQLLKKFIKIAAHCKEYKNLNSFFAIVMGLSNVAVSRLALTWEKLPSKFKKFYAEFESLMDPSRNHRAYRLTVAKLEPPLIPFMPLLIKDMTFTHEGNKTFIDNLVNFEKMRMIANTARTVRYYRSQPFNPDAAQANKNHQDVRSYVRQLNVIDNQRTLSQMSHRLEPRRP

As to `CN(Cc1ccc(F)cc1)C(=O)c1cccc(OCc2ccccc2)c1`, the Potency result in test [1], in test [2] and in test [4] was “inactive” in each case. Also, the activation in test [3] was 10.9% [at 17.1 µM, percent relative to cAMP agonist control]; in test [6], -0.388% [at 30.8 µM]. Besides, the activity change, negative = inhibition in test [5] is 1.29% [at 30.8 µM].
For `Cc1noc(NS(=O)(=O)c2ccc(NC(=O)CSc3nnc4c(n3)[nH]c3ccccc34)cc2)c1C`, in test [1], the Potency was 23.9 µM (active). Moreover, the Potency entry in test [2], in test [3], in test [4], in test [5] and in test [6] was “inactive” throughout.
For the compound `Cc1ccc2nc(-c3ccc(Cl)cc3)c(Cc3ccccc3C(F)(F)F)n2c1`, the Potency entry in test [1], in test [2] and in test [4] was “inactive” throughout. Also, the activation was 10.6% [at 17.1 µM, percent relative to cAMP agonist control] in test [3] and -0.77% [at 30.8 µM] in test [6]. In addition, in test [5], the activity change, negative = inhibition is 0.28% [at 30.8 µM].
For `Cc1ccc2[nH]cc(C(c3ccccc3)c3cccs3)c2c1` (stereo not given), the Potency result in test [1], in test [2], in test [3], in test [5] and in test [6] was “inactive” each time. For the same compound, the outcome in test [4] was “inactive [at 12.7 µM]”.
Take `O=C(O)C(c1ccccc1)N1C(=O)/C(=C\c2ccc(-c3ccccc3Cl)o2)SC1=S` (stereo not given): the Potency result in test [1], in test [2], in test [3], in test [4], in test [5] and in test [6] was “inactive” in each case.
Regarding `COC(=O)CSc1nc(C)cc(Oc2ccccc2)n1`, the Potency result in test [1], in test [2], in test [3], in test [4], in test [5] and in test [6] was “inactive” in each case.
Turning to `Cc1ccc(-c2csc(NC(=O)c3ccc(Br)cc3)c2C(=O)O)cc1`, in test [1], the Potency was 33.8 µM (active). The Potency entry in test [2], in test [3], in test [4], in test [5] and in test [6] was “inactive” in each case.
Regarding `O=C1C=C(N2CCOCC2)c2ccccc2C1=O`, in test [1], the Potency is 39.8 µM (active). The Potency result in test [2] and in test [4] was “inactive” throughout. The activation is -3.17% [at 17.1 µM, percent relative to cAMP agonist control] in test [3] and 26.3% [at 30.8 µM] in test [6]. For the same compound, in test [5], the activity change, negative = inhibition is -11.6% [at 30.8 µM].
As to `CN1CCN(S(=O)(=O)c2ccc(Nc3ccc(F)cc3)nc2)CC1`, the Potency result in test [1], in test [2] and in test [4] was “inactive” throughout. The activation in test [3] is 6.27% [at 17.1 µM, percent relative to cAMP agonist control]; in test [6], 16.5% [at 30.8 µM]. For the same compound, in test [5], the activity change, negative = inhibition is -5.53% [at 30.8 µM].
`COc1ccccc1C(=O)NC(CCSC)C(=O)NCc1ccccn1` (stereo not given): the Potency entry in test [1], in test [2] and in test [4] was “inactive” each time. The activation in test [3] was -0.555% [at 17.1 µM, percent relative to cAMP agonist control]; in test [6] it was -9.2% [at 30.8 µM]. Further, the activity change, negative = inhibition in test [5] was -16.2% [at 30.8 µM].
Turning to `O=C(O)c1ccc(Nc2ncnc3ccccc23)cc1`, the Potency result in test [1], in test [2], in test [3], in test [4], in test [5] and in test [6] was “inactive” each time.
With `Cc1ccc(CN(C(=O)COc2cccc(Cl)c2)c2ccccn2)o1`, the Potency result in test [1], in test [2], in test [3], in test [4], in test [5] and in test [6] was “inactive” in each case.
As to `CCC1CCCCN1CCCNC(=O)c1ccc(CS(=O)(=O)Cc2ccccc2F)o1` (stereo not given), the Potency result in test [1], in test [2], in test [3], in test [4], in test [5] and in test [6] was “inactive” each time.
With `O=C(O)c1cccc(N/N=C/c2cc(Br)cc(Br)c2O)c1`, the Potency in test [1] is 75.7 µM (active); in test [4], 67.5 µM (active). The Potency entry in test [2], in test [3], in test [5] and in test [6] was “inactive” each time.
As for `Cc1ccc2oc(=O)n(CCOc3ccccc3Cl)c2c1`, the Potency entry in test [1], in test [2], in test [3], in test [4], in test [5] and in test [6] was “inactive” each time.
With `CCC(C(=O)OC)n1c(-c2ccccc2)nc2ccccc2c1=O` (stereo not given), the Potency result in test [1], in test [2], in test [3], in test [5] and in test [6] was “inactive” each time. The Potency in test [4] is 19 µM (active).
With `COc1ccc(CC(=O)Nc2nc(-c3cccnc3)cs2)cc1`, the Potency result in test [1], in test [2] and in test [4] was “inactive” in each case. The activation in test [3] is 15.1% [at 17.1 µM, percent relative to cAMP agonist control]; in test [6] it was -9.76% [at 30.8 µM]. In addition, the activity change, negative = inhibition in test [5] was -4.63% [at 30.8 µM].
`Cc1cc2[nH]c(=O)c(=O)[nH]c2cc1S(=O)(=O)Nc1cccc(Cl)c1`: in test [1], the Potency is 42.6 µM (active). For the same compound, the Potency entry in test [2], in test [3], in test [4], in test [5] and in test [6] was “inactive” throughout.
Turning to `NNc1nc2c(Cl)ccc(Cl)c2s1`, the Potency result in test [1], in test [2], in test [3], in test [4], in test [5] and in test [6] was “inactive” each time.
`CCOC(=O)c1cc(C(C)(C)C)nc(SC)c1C#N`: the Potency entry in test [1], in test [2], in test [3], in test [4], in test [5] and in test [6] was “inactive” in each case.
On to `Cn1c(=O)cc(N2CCN(C(=O)c3ccco3)CC2)[nH]c1=O`, for which the Potency entry in test [1], in test [2], in test [3], in test [4], in test [5] and in test [6] was “inactive” in each case.
For the compound `COc1cc(/C=C(\C#N)C(=O)NC(C)C)cc(Cl)c1O`, the Potency result in test [1], in test [2], in test [3], in test [4], in test [5] and in test [6] was “inactive” each time.
Regarding `CCCc1[nH]nc2c1C(c1cccnc1)C(C#N)=C(N)O2` (stereo not given), the Potency result in test [1], in test [2] and in test [4] was “inactive” each time. Besides, the activation was 5.78% [at 17.1 µM, percent relative to cAMP agonist control] in test [3] and -0.109% [at 30.8 µM] in test [6]. Moreover, the activity change, negative = inhibition in test [5] is -9.67% [at 30.8 µM].
In the case of `NS(=O)(=O)c1ccc(NC(=O)Cc2c(F)cccc2Cl)cc1`, the Potency result in test [1], in test [2], in test [3], in test [4], in test [5] and in test [6] was “inactive” each time.
For the compound `CCOc1cc(C(=O)Nc2ccc3c(c2)n(C)c(=O)c(=O)n3C)cc(OCC)c1OCC`, the Potency result in test [1], in test [2], in test [3], in test [5] and in test [6] was “inactive” each time. The outcome in test [4] was “inactive [at 12.7 µM]”.
Take `Cc1ccc(NC(=O)c2cccc(NC(=O)/C=C/c3ccco3)c2)cc1C`: in test [1], the Potency was 39.8 µM (active). The Potency entry in test [2] and in test [4] was “inactive” each time. For the same compound, the activation was 6.06% [at 17.1 µM, percent relative to cAMP agonist control] in test [3] and 5.53% [at 30.8 µM] in test [6]. For the same compound, the activity change, negative = inhibition in test [5] is -4.44% [at 30.8 µM].
Turning to `CC(Oc1ccccc1)C(=O)Nc1nnc(S(=O)(=O)N2CCCCC2)s1` (stereo not given), the Potency result in test [1], in test [2], in test [3], in test [4], in test [5] and in test [6] was “inactive” each time.
As to `Nc1[nH]c(C(=O)c2ccccc2)c(-c2ccccc2C(F)(F)F)c1C(=O)NCCc1cccs1`, the Potency entry in test [1], in test [2], in test [3], in test [4], in test [5] and in test [6] was “inactive” throughout.
As to `Cc1ccc2c(c1)c(/C=C/c1cc[n+](C)cc1)c(C)n2C`, the Potency result in test [1], in test [4] and in test [5] was “inactive” each time. In addition, the Potency is 100 µM (active) in test [2], 100 µM (active) in test [3] and 8.91 µM (active) in test [6].
As for `COc1ccc(C/C(C)=N/NC(=O)c2cccnc2)cc1`, the Potency result in test [1], in test [2] and in test [4] was “inactive” in each case. In addition, the activation is -0.201% [at 17.1 µM, percent relative to cAMP agonist control] in test [3] and 7.53% [at 30.8 µM] in test [6]. In addition, in test [5], the activity change, negative = inhibition is -16% [at 30.8 µM].
`CCN(CC)c1ccc(C(=O)OCC(=O)NCC2CCCO2)cc1` (stereo not given): the Potency entry in test [1], in test [2] and in test [4] was “inactive” in each case. In addition, the activation in test [3] was 4.19% [at 17.1 µM, percent relative to cAMP agonist control]; in test [6], 25.8% [at 30.8 µM]. Besides, the activity change, negative = inhibition in test [5] was -1.2% [at 30.8 µM].
Turning to `COC(=O)c1scc(C#N)c1N/N=C(\C#N)S(=O)(=O)c1ccc(Cl)cc1`, in test [1], the Potency is 47.8 µM (active). Besides, the Potency result in test [2], in test [3], in test [4], in test [5] and in test [6] was “inactive” throughout.
`Cc1cc(S(=O)(=O)Nc2ccccc2C)ccc1F`: the Potency entry in test [1], in test [2], in test [3], in test [5] and in test [6] was “inactive” each time. Moreover, the Potency in test [4] is 13.5 µM (active).
In the case of `Cn1c(COc2ccc(Cl)cc2)nc2ccccc2c1=O`, the Potency in test [1] was 25.1 µM (active). Also, the Potency entry in test [2] and in test [4] was “inactive” throughout. Besides, the activation in test [3] is 4.13% [at 17.1 µM, percent relative to cAMP agonist control]; in test [6] it was 5.9% [at 30.8 µM]. In addition, the activity change, negative = inhibition in test [5] is 1.04% [at 30.8 µM].
As to `Cc1ccc(NC(=O)c2ccc(CN3CC(=O)N4CCCCC4C3=O)cc2)c(C)c1` (stereo not given), the Potency result in test [1], in test [2], in test [3], in test [4], in test [5] and in test [6] was “inactive” each time.
